The text below walks through data of PubChem BioAssay (Tox21).

Inconclusive results are not listed. Where a call stands in place of a potency, no number is given. The source made the active and inactive calls. Calls come from the whole dose curve; as a rule, active = well fitted cell-killing curve with a large enough effect in the repeat runs; inconclusive = weak or mixed curves, or effect the other way; inactive = no such curve, though single readings can be large or run the other way.

A short description of this assay: qHTS assay to identify small molecule agonists of the vitamin D receptor (VDR) signaling pathway - cell viability counter screen (AID 743224). Note: nearly all actives have a fitted effect of over 50% in size. Particulars: VDR-bla HEK293T viability, CellTiter-Glo luminescence, 16 h; series mostly up to 62.6 µM. From the text: U.S. Tox21 Program National Center for Advancing Translational Sciences [NCATS] NIH Chemical Genomics Center [NCGC] U.S. Environmental Protection Agency [EPA] National Institutes of Environmental Health Sciences [NIEHS] National Toxicology Program [NTP] U.S. Food and Drug Administration [FDA] Tox21 Assay Overview: The vitamin D receptor (VDR), a member of nuclear hormone receptor superfamily, plays a critical role in calcium homeostasis and bone metabolism. It is also involved in cell differentiation and growth, and thrombogenicity. […] The cytotoxicity of the Tox21 compound library against the VDR-bla cell line was tested in parallel by measuring the cell viability using CellTiter-Glo assay (Promega, Madison, WI) in the same wells.
Tox21 Assay Protocol Summary: VDR-bla cells were dispensed at 2,000 cells/6 uL/well into black wall/clear-bottom 1536-well plates using a Multidrop Combi (Thermo Fisher Scientific, Waltham, MA) dispenser. After the assay plates were incubated at a 37C and 5% CO2 for 4 h, 23 nL of compounds dissolved in DMSO, positive controls or DMSO only was transferred to the assay plate by a Pintool station (Kalypsys, San Diego, CA). The plates were incubated at 37C and 5% CO2 for 16 h. After 1 uL of LiveBLAzerTM B/G FRET substrate was added using a Bioraptr Flying Reagent Dispenser (FRD) workstation (Beckman Coulter, Indianapolis, IN, USA), the plates were incubated at room temperature for 2 h, and fluorescence intensity was measured by an Envision plate reader (PerkinElmer, Shelton, CT). For cell viability readout that measures cytotoxicity, 3 ul/well of CellTiter-Glo reagent was added into the assay plates using a FRD. After 30 min incubation at room temperature, the luminescence intensity in the plates was measured using a ViewLux (PerkinElmer) plate reader.
Background: In qHTS, concentration-response curves come from the screen itself.
For the molecule `Cc1ccc(N(CC2=NCCN2)c2cccc(O)c2)cc1`, the Potency entry was “inactive”. The result for `COc1cc(NC(C)CCCN)c2ncccc2c1` (stereo not given) reads “inactive”. For `c1ccc(CNc2ncnc3c2ncn3C2CCCCO2)cc1` (stereo not given), the Potency result was “inactive”. On to `Cc1cccc(C)c1NC(=O)c1cc(S(N)(=O)=O)c(Cl)cc1O`, for which the Potency entry was “inactive”. The result for `Cc1ccc(S(=O)(=O)NC(=O)NC2CCCCC2)cc1` reads “inactive”. Turning to `Cc1cc(CCCOc2c(C)cc(-c3noc(C(F)(F)F)n3)cc2C)on1`, the Potency result was “inactive”.

As to `C=C(C)c1ccccc1`, the Potency result is “inactive”. The result for `CCCCOC(=O)CCCCC(=O)OCCCC` reads “inactive”; that for `NC(=O)CCCCC(N)=O`, “inactive”. With `CCNc1nc(N)nc(Cl)n1`, the Potency result was “inactive”. Next, `Nc1nc2ccc(OC(F)(F)F)cc2s1`: “inactive”.

Regarding `CC[C@H]1OC(=O)[C@H](C)[C@@H](O[C@H]2C[C@@](C)(OC)[C@@H](O)[C@H](C)O2)[C@H](C)[C@@H](O[C@@H]2O[C@H](C)C[C@H](N(C)C)[C@H]2O)[C@](C)(O)C[C@@H](C)CN(C)[C@H](C)[C@@H](O)[C@]1(C)O`, the Potency entry is “inactive”. Next, `CCCCCCC(CO)CCCC` (stereo not given): “inactive”. Next, `CC(C)N(C)C`: “inactive”; `CC(=O)OCC(C)C`: “inactive”; `CC1C(C)(C)C2=C(C(=O)CCC2)C1(C)C` (stereo not given): “inactive”. Next, `O=C(CCS)OCC(COC(=O)CCS)(COC(=O)CCS)COC(=O)CCS`: “inactive”. `CCCC(=O)OC(=O)CCC`: the Potency entry is “inactive”. Next, `CCN(CC)c1cccc(O)c1`: “inactive”; `ClC1=C(Cl)C1(Cl)Cl`: “inactive”; `CCSC(=O)N(CC)CC`: “inactive”. The result for `CCN(CC)CCOC(=O)C(c1ccccc1)c1ccccc1` reads “inactive”; that for `CC(=O)C(C)=O`, “inactive”; that for `CC(CCc1ccc(O)cc1)NCCc1ccc(O)c(O)c1` (stereo not given), “inactive”.

For the molecule `CCCCC(CC)COS(=O)(=O)O` (stereo not given), the Potency entry was “inactive”. Next, `CC[C@H]1OC(=O)[C@H](C)[C@@H](O[C@H]2C[C@@](C)(OC)[C@@H](O)[C@H](C)O2)[C@H](C)[C@@H](O[C@@H]2O[C@H](C)C[C@H](N(C)C)[C@H]2O)[C@](C)(O)C[C@@H](C)/C(=N\OCOCCOC)[C@H](C)[C@@H](O)[C@]1(C)O`: “inactive”; `CC(C)COC(=O)c1ccc(O)cc1`: “inactive”; `C=CC(=O)O`: “inactive”.

As for `O=CNNC=O`, the Potency entry was “inactive”. Consider `CCc1ccc(C)cc1`, for which the Potency result is “inactive”. The result for `COC(OC)OC` reads “inactive”; that for `CC(=O)C(=O)CC(C)C`, “inactive”; that for `O=C(/C=C/c1ccc([N+](=O)[O-])cc1)c1ccccc1`, “inactive”. As to `CCOc1ncc(F)c(=O)[nH]1`, the Potency result was “inactive”.

As to `CCCCCCCCCCCCCOC(=O)CCSCCC(=O)OCCCCCCCCCCCCC`, the Potency result is “inactive”. Next, `CCCCCC`: “inactive”; `COC(=O)Nc1nc2ccc(C(=O)C3CC3)cc2[nH]1`: “inactive”; `CC(C)(C(=O)c1cccnc1)c1cccnc1`: “inactive”. As to `CCCCC[C@H](O)/C=C/[C@H]1[C@H](O)CC(=O)[C@@H]1C/C=C\CCCC(=O)O`, the Potency entry is “inactive”.

Turning to `CCCCCCCCCCCCCCCCCC(=O)OCC(CC)CCCC` (stereo not given), the Potency entry was “inactive”.
